Assay outcomes (PubChem)
FBPA coupling cs: qHTS Assay for Inhibitors of Fructose-1,6-bisphosphate Aldolase from Giardia Lamblia: Coupling assay counterscreen. coupling enzyme system counterscreen, AmpLite Red fluorescence. activity change, negative = inhibition, % at 58.2 µM, hits read low. 0.67% of 290,000 active; in the data active means activity change below about -30%
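Counterscreen lacking aldolase: glyceraldehyde-3-phosphate coupling-enzyme reagent preincubated 10 min at RT with compound (at 57.5 uM final), then substrate/coupling system with AmpLite Red added; fluorescence read at 525/598 nm after 20 min RT.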
Giardia kill: Small Molecules that selectively kill Giardia lamblia: qHTS. Giardia lamblia trophozoite viability. activity change, % at 7.66 µM, hits read low. 0.15% of 340,000 active. AID 540267, 2011; in the data active means activity change below about -80%; inconclusive means between about -30% and that limit;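 further: parasites exposed to compound for two days anaerobically before the ATP read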
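Trophozoite viability was measured as ATP-dependent luminescence, read 15-30 min after reagent addition. Before that, parasites at 100 cells/well were exposed to compounds for 48 h, anaerobically, at 37 deg C.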
ELG1 repair inh: qHTS screen for small molecules that inhibit ELG1-dependent DNA repair in human embryonic kidney (HEK293T) cells expressing luciferase-tagged ELG1; Potency, µM (series often up to 46.1 µM), most hits filed as inhibitors; HEK293T ELG1-luciferase reporter, luminescence, 16 h; DNA damage induced by 5-fluorouridine; 2.3% of 330,000 active; further: nearly all actives have a fitted effect of over 55% in size
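Cells (2,000 per well) received 5-fluorouridine plus test compound or DMSO and were incubated 16 hr at 37 °C, 5% CO2. Luciferase activity was read by luminescence 30 min after ONE-Glo addition; signal suppression marked inhibition of damage-induced ELG1 function.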
Sfp PPTase inh: qHTS Assay for Inhibitors of Bacillus subtilis Sfp phosphopantetheinyl transferase (PPTase) | 4'-phosphopantetheinyl transferase ffp (Bacillus subtilis), Q9F4F7 | Biochemical Sfp PPTase activity, qHTS | Potency, µM, usual class: inhibitors | 3.5% of 310,000 active;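 further: the enzyme is Sfp with the accession as filed and its product quenches rhodamine fluorescence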
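Fluorescence-quenching assay with 15 nM Sfp, 5 uM rhodamine-CoA and 12.5 uM BHQ-2-labelled ybbR peptide in pH 7.6 Hepes/MgCl2 buffer. Enzyme was pre-incubated with compound for 15 min at room temperature. Rate was taken from the 30-min fluorescence change (525/598 nm).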
Of the large screens only hits and unclear results are named; the others gave an inactive call. This is a sample that favours compounds with a hit; in the whole collection about 5.5% have one here. Unless noted, the call rests on the fitted dose curve; in most records, active means well fitted curve in the direction sought with a large enough effect; inconclusive means small, poorly fitted or top-dose-only effect, or another doubt; inactive means no such curve, though single readings can be large; an effect the other way counts as inactive or inconclusive.

COc1cccc(/C=N/N2CCOCC2)c1O	ELG1 repair inh inconclusive
O=[N+]([O-])c1ccc(-c2csc3[n+]2CCS3)cc1	Sfp PPTase inh 11µM
Fc1ccc(-n2c(=S)[nH]c3cccnc32)cc1	Sfp PPTase inh 28µM
CCCN1C(=O)/C(=C/c2ccc(C)o2)NC1=S	FBPA coupling cs -32.8, Sfp PPTase inh 20µM (no result: Giardia kill)
CC(C)c1ccccc1-n1c(SCC(=O)c2ccc3c(c2)NC(=O)CO3)nc2ccccc2c1=O	ELG1 repair inh 5.2µM
CCOC(=O)c1ccc(NC(=O)c2cn(CCC#N)nc2-c2ccc3c(c2)OCCO3)cc1	ELG1 repair inh 14.6µM
CCCCN1CC(=O)N2[C@H]3c4cc(Cl)ccc4OC[C@@H]3[C@H](c3ccccc3)[C@]2(C)C1=O	ELG1 repair inh 18µM (no result: FBPA coupling cs, Sfp PPTase inh)
Nc1ccccc1C(=O)N(Cc1ccccc1)Cc1ccccc1	none
C#CCOc1c(Br)cc(/C=C2/C(=O)ON=C2C)cc1OC	Sfp PPTase inh 56µM
CCC(Sc1n[nH]c(=O)[nH]c1=O)C(=O)OCc1ccccc1 (stereo not given)	Sfp PPTase inh inconclusive
CC(CCc1ccccc1)NC(=O)CN1CCN(c2ccc(O)cc2)CC1 (stereo not given)	ELG1 repair inh inconclusive, Sfp PPTase inh 10µM
Cc1ccc(NC(=O)CSCC(=O)NC2(C)CCS(=O)(=O)C2)cc1 (stereo not given)	none (no result: FBPA coupling cs, Sfp PPTase inh)
C[C@@H]1COC(=O)[C@H](Cc2ccc(F)cc2)C/C=C\C[C@@H](CC(=O)NCCO)C(=O)N1	none (no result: FBPA coupling cs, Sfp PPTase inh)
COc1ccc(CCNC(=O)c2cc(C(=O)c3cc(Cl)ccc3O)cn(CCc3ccc(OC)cc3)c2=O)cc1	ELG1 repair inh inconclusive
O=C(O)c1cccc(Cl)n1	none
S=c1nc(-c2ccccc2)[nH]n1-c1ccccc1	Sfp PPTase inh 40µM
Cc1nnc(SCC(=O)N(C)c2c(N)n(Cc3ccccc3)c(=O)[nH]c2=O)n1Cc1ccccc1	none
CNCc1ccccc1Sc1ccc(O)c(O)c1	FBPA coupling cs -40, Sfp PPTase inh inconclusive
COC(=O)c1ccc(NC(=O)c2nc(S(=O)(=O)Cc3cccc(C)c3)ncc2Cl)cc1	ELG1 repair inh 16µM, Sfp PPTase inh inconclusive
O=C(O)CCCNc1cc(N2CCC3(CC2)OCCO3)c2noc3c2c1C(=O)c1ccccc1-3	FBPA coupling cs -39, ELG1 repair inh inconclusive (no result: Giardia kill)
Cc1c(O)ccc2c(CC(=O)N[C@@H](Cc3ccc(O)cc3)C(=O)O)cc(=O)oc12	none
O=C(O)c1ccccc1NS(=O)(=O)c1cccc(C(F)(F)F)c1	none
Cc1cc(NC(=O)CN2CCN(C/C=C/c3ccccc3)CC2)c([N+](=O)[O-])cc1C	ELG1 repair inh inconclusive
COc1ccccc1-c1ccc(C(=O)O)o1	ELG1 repair inh inconclusive
CC1(NC(=O)CC(c2ccccc2)(c2ccccc2)c2ccccc2)CCN(CCCc2ccccc2)C1=O (stereo not given)	ELG1 repair inh inconclusive (no result: FBPA coupling cs, Sfp PPTase inh)
COc1ccc(CNc2cc(NCCCO)c([N+](=O)[O-])c3nonc23)cc1	ELG1 repair inh 20.6µM
COc1ccc(C(=O)n2cc(C(=O)c3cc(C)ccc3O)cn2)cc1OC	ELG1 repair inh 23µM
COc1cc2c(cc1OC)C(C)N(C(=O)Cn1ncc3c1-c1cc(C)ccc1OC3)CC2 (stereo not given)	ELG1 repair inh 18µM
CO[C@@H]1/C=C\CC(=O)N[C@@H](C)C(=O)OC[C@H](NS(=O)(=O)c2ccc(C)cc2)[C@H](C)/C=C\CC(=O)OC[C@H]1C	none (no result: Giardia kill, ELG1 repair inh)
CCCC(C)(C)C(=O)Nc1ccc(Cl)cc1	none (no result: Giardia kill, ELG1 repair inh)
Cc1nc(N2CCN(S(=O)(=O)c3ccccc3)CC2)c2c3c(sc2n1)CC(C)CC3 (stereo not given)	ELG1 repair inh inconclusive
CCOC(=O)c1c(C)[nH]c(O)c1C=Nc1ccccc1	Sfp PPTase inh inconclusive
Cc1cc2c(cc(C(=O)OC(C)C(=O)NCc3ccc(F)cc3)n2C)o1 (stereo not given)	none (no result: FBPA coupling cs, ELG1 repair inh, Sfp PPTase inh)
COc1ccc(/C=C/C(=O)Nc2ccccc2C)cc1S(=O)(=O)N1CCOCC1	ELG1 repair inh inconclusive
CC(=O)c1cccc(NC(=O)Nc2ccc(C(=O)N3CCOCC3)cc2)c1	ELG1 repair inh 10.3µM
Cc1cccc(NC(=O)c2nc[nH]c2C(=O)N[C@@H](CCCCNC(=O)OC(C)(C)C)C(=O)OC(C)(C)C)c1	ELG1 repair inh 15µM
Cc1ccc2cc(CN(Cc3ccco3)C(=S)NCC3CCCO3)c(=O)[nH]c2c1C (stereo not given)	ELG1 repair inh 10µM
O=C(/C=C/c1ccccc1)Nc1cccc(C(=O)N2CCCC2)c1	none (no result: FBPA coupling cs, ELG1 repair inh, Sfp PPTase inh)
